# Screens: PubChem BioAssay, National Center for Advancing Translational Sciences (NCATS)
# The list is not random: actives were taken first. Their share in the collection is about 2.1%.
# FUS yeast rescue: rescues growth of FUS-expressing yeast | S. cerevisiae FUS-expressing, growth rescue, OD600, 24 h | Potency, µM (top dose mostly 76.6 µM), most hits filed as activators | hit rate 0.24% among 390,000;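 further: plate controls were DMSO vehicle for no effect and reference control for full effect; nearly all actives have a fitted effect of over 55% in size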
#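 S. cerevisiae expressing FUS from galactose induction served as the toxicity model. Growth after 24hr at 30C, read as absorbance at 600 nm, indicates suppression of toxicity; compounds dosed at several concentrations.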
# aSyn rescue: alpha-synuclein toxicity inhibition in yeast; Yeast expressing alpha-synuclein, growth rescue, BacTiter-Glo, 24 h; Potency, µM (top dose mostly 46.1 µM), without a hit: at the top dose growth rescue (activation), actives largely listed as activators; hit rate 0.14% among 370,000; further: % of control where 0% means no effect; nearly all actives have a fitted effect of over 65% in size
#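 Rescue of yeast growth: cells expressing toxic alpha-synuclein, induced in galactose at OD600 0.02, incubated with compound 24 h at 30 C. ATP luminescence quantified growth; inhibitors of toxicity appear as activators.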
# TDP43 rescue: rescues yeast growth from TDP-43 toxicity; TDP-43 expressing yeast growth rescue, BacTiter-Glo, 24 h; hit rate 1.8% among 410,000; Potency, µM (highest dose often 46.1 µM), for the others: at the top dose growth rescue (activation), usual class: activators; AID 652104; further: % of control where 0% means no effect; nearly all actives have a fitted effect of over 50% in size
#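 Readout is BacTiter-Glo luminescence of cell growth, so inhibitors register as activators. TDP-43-expressing yeast at OD600=0.02 in galactose medium, after raffinose pregrowth to mid-log, were incubated with compound for 24 hr at 30 deg C.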
# Abeta rescue: compounds reversing amyloid beta toxicity in yeast | yeast expressing A-beta42, growth rescue, OD600, 48 h; response scale: 0% DMSO, 100% iron-clioquinol control | Potency, µM (series often up to 46.1 µM), hits mostly activators | hit rate 0.063% among 410,000 | AID 1347071; further: nearly all actives have a fitted effect of over 55% in size
#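 Growth rescue measured by 600 nm absorbance after 48 h yeast culture at 30 C with compound. Values normalized between DMSO and an equimolar ferric chloride plus clioquinol control.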
# Active calls of the source: *; i = inactive; ? = inconclusive; · = no result shown; ! = not confirmed by another sample; [ ] = dose if it differs, or a comment. The call rests on the fitted dose curve; in most records, active means well fitted curve in the direction sought with a large enough effect; inconclusive means small, poorly fitted or top-dose-only effect, or another doubt; inactive means no such curve, though single readings can be large; an effect the other way counts as inactive or inconclusive. Potency means the concentration at half of the fitted maximal effect.
SMILES,FUS yeast rescue,aSyn rescue,TDP43 rescue,Abeta rescue
Oc1c(Cl)cc(Cl)cc1/C=N/NC(=S)NC1CC2C=CC1C2 (stereo not drawn),i,1%,-6%[1.82 µM],?
Cc1ccc(NC(=O)C(=O)NNC(=O)c2cccs2)cc1,i,-5%,3%,i
O=C(NCc1ccccc1Cl)c1ccc2oc(=O)n(Cc3ccccc3)c2c1,i,·,21%,i
CCc1nn(CCCC(=O)NCc2ccc(OC(C)C)cc2)c(=O)c2cc3occc3n12,32µM*!,-3%,7%,i
Cc1nc2c(C(=O)NC(C)c3ccccc3)cnn2c(C)c1Cc1ccccc1 (stereo not drawn),?,·,29%,i
COc1cccc(C(O)c2nc(-c3cc4ccccc4o3)cs2)c1 (stereo not drawn),i,?,20µM*,i
Cc1cccc(Cn2cccc2CNS(=O)(=O)c2ccccc2F)c1,i,·,20µM*,i
CCOC(=O)/C=C1\SCC(=O)N1CCOc1cccc(Br)c1,i,0%,16µM*,i
O=C(NCCc1nc2ccccc2n1CCCOc1ccccc1Cl)C1CCCCC1,·,7%,·,·
Cc1ccc(CN2CCCn3nc(C(=O)NCc4ccc(N(C)C)cc4)cc3C2=O)cc1,i,·,10%[9.22 µM],i
O=C(c1cc2ccc3cccnc3c2[nH]1)N1CCN(c2cccc(Cl)c2)CC1,?,·,13µM*,i
Cc1ccc(Cc2c(-c3ccccc3)nc3c4ccccc4ccn23)cc1,?,1%,14µM*,i
Oc1ccccc1-c1nc(NCC2CCCO2)c2ccccc2n1 (stereo not drawn),i,-9%,11µM*,i
COc1cccc(-c2cccc(-c3nc(C(=O)Nc4ccc(-c5ccccc5)cc4)cc4c3[C@H](CCO)N(S(=O)C(C)(C)C)C4)c2)c1 (stereo partly drawn),28µM*,-15%,0%,i
COC(=O)c1cccc(CN2C(=O)SC(Nc3ccc(Cl)cc3)C2=O)c1 (stereo not drawn),i,·,16µM*,i
Cc1ccc2oc(C(=O)N(Cc3sccc3C)C3CCS(=O)(=O)C3)c(C)c2c1 (stereo not drawn),i,·,?,i
CCCNC(=O)c1csc(Nc2cccc3ccccc23)n1,i,-34%,32µM*,i
Cc1ccc(CCNC(=O)c2c(C)nn(-c3ccc(F)cc3)c2-n2cccc2)cc1,i,8%,22µM*,i
Cc1cccc(N2CCN(C(=O)c3ccc4c(c3)N(Cc3ccccc3)C(=O)c3ccccc3S4(=O)=O)CC2C)c1 (stereo not drawn),i,·,1%,i
CC(=O)C(C)Oc1ccc2c3c(c(=O)oc2c1C)CCCC3 (stereo not drawn),i,2%,20µM*,i
O=C(O)c1cc2cccc([N+](=O)[O-])c2[nH]1,·,17%,·,·
O=C(C1=C(O)C(=O)N(c2ncccn2)C1c1ccc(Cl)cc1)c1ccco1 (stereo not drawn),32µM*,6%,0%,i
O=[N+]([O-])c1cccc(-c2ccc(/C=N/NC(=S)Nc3cccc(F)c3)o2)c1,i,-7%,18µM*,?
COc1ccc(S(=O)(=O)NCCc2csc(-c3ccc(F)cc3)n2)cc1,i,·,16µM*,i
COc1ccc(Oc2nc(-c3cccnc3)nc3ccccc23)cc1,i,2%,2%,i
SMILES,FUS yeast rescue,aSyn rescue,TDP43 rescue,Abeta rescue
CC(C)(C)n1nnnc1C(c1ccccc1)N1CCN(c2ccc(C(F)(F)F)cn2)CC1 (stereo not drawn),i,-1%,35µM*,i
CC(=O)Oc1ccc2nc(/C=C/c3ccccc3)oc(=O)c2c1,i,0%,3.5µM*,i
CSc1ccc(-c2nc3cnccn3c2Nc2ccc3c(c2)OCO3)cc1,i,14%,25µM*,i
COc1ccc(CN(Cc2ccco2)c2cnc(S(C)(=O)=O)nc2C(=O)Nc2ccc(C)c(C)c2)cc1,?,·,-9%,i
Cc1ccc(NC(=O)COc2ccccc2C(=O)Nc2ccccc2)cc1,·,1%,·,·
O=C(N/N=C/c1c[nH]c2ccccc12)c1ccn(Cc2ccc(Cl)cc2)n1,i,1%,10%,i
O=C(CSCc1ccccc1Cl)N1CCN(c2ccc(F)cc2)CC1,i,·,14µM*,i
Cc1cc2n(n1)C(c1cn(-c3ccccc3)nc1C)Nc1ccccc1-2 (stereo not drawn),i,3%,12%,i
COC(=O)[C@]1(Cc2ccccc2)N[C@H](c2ccc(-c3cccc(Cl)c3)c(OC)c2)[C@@H]2C(=O)N(C)C(=O)[C@@H]21,14µM*,3%,15%,i
CCn1nnc2cc(C(=O)Nc3ccc(C)cc3Br)ccc21,i,·,-7%,i
CC1CCc2sc(C(=O)N(C)CC(=O)Nc3ccc(N4CCOCC4)cc3)cc2C1 (stereo not drawn),i,4%,-7%,i
CCOc1ccc(NC(=O)CSCc2cnn(-c3ccccc3)c2-n2cccc2)cc1,i,11%,20µM*,i
CSc1nc(NCCOCCO)c2sc3nc(-c4ccco4)c4c(c3c2n1)CCC4,?,8%,-3%,i
Cc1cc(NC(c2cccnc2)c2ccc3cccnc3c2O)no1 (stereo not drawn),i,14%,2%,i
COC(=O)[C@@]12CCCN1[C@H](c1ccc(-c3ccccc3)cc1)[C@H]1C(=O)N(C)C(=O)[C@H]12,i,9%,-1%,i
CCOC(=O)/C(=C\c1ccc(Cl)cc1)c1nc2sc(C)c(C)c2c(=O)[nH]1,i,-54%,18µM*,i
NS(=O)(=O)c1ccc(N=Nc2ccc(O)c3ncccc23)cc1,i,-22%,?,i
NC(=S)N/N=C/c1ccc(-c2cc(Cl)c(Cl)cc2Cl)o1,i,23%,4%,13µM*
CCCCN1CCc2nc(N3CCN(c4ncccn4)CC3)ncc2C1,i,·,5%,i
Cc1cccc(C)c1OCC(=O)N/N=C/c1ccc2c(c1)OCO2,i,2%,12%,i
Clc1cccc(CNc2ncnc3c2nc2n3CCCC2)c1,i,·,13µM*,?
CN(C)c1ccc(C(CNC(=O)c2ccccc2)c2c[nH]c3ccccc23)cc1 (stereo not drawn),11µM*,-1%,3%,i
Cc1nc2oc3ccccc3c(=O)c2cc1C(=O)O,i,0%,-20%,i
CC(C)N(C(=O)[C@H]1CC(CC(=O)NCCC2=CCCCC2)C(=O)N2CCc3c([nH]c4ccccc34)[C@]12C)C(C)C (stereo partly drawn),?,?,35µM*,i
Cc1nc(C)c(-c2ccc(SCC(=O)Nc3ccccc3)nn2)s1,i,1%,9%,i
CC(C)(C)c1ccc(OCCC(=O)OCC(=O)NC2CC2)cc1,i,?,13µM*,i
O=c1oc2ccccc2cc1-c1csc(NN=C2CCCCC2)n1,13µM*,3%,-10%,i
CCC(Oc1ccccc1F)C(=O)N1CCC(c2nc3ccccc3s2)CC1 (stereo not drawn),i,·,25µM*,i
